The whole screen tested about 5,500 compounds, of which about 2,000 (36%) were called active. Roughly 18% stayed inconclusive and do not appear here. Cut-off read from the data, not from the text of the source: active = normalized growth mostly below about 0.91 (no sharp cut-off); inconclusive = no clear call, values can overlap the other calls; inactive = mostly above about 0.92. This is one part of the list.
Assay: chemical genetic growth profiling, strain panel (AID 1159580);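 note: tested at 20 µM; growth read once vehicle control cultures reached saturation at 30 °C; 1 = growth at the plate median or of vehicle wells; lower values mean less growth of the strain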
Conditions: growth OD

Measured: normalized growth

CC1=NCCc2c1[nH]c1cc(O)ccc21
inactive: S. cerevisiae deletion strains, locus YJR075W, strain HOC1, hits give low values 0.988 | S. cerevisiae deletion strains, locus YKL009W, strain mrt4, hits give low values 0.951 | S. cerevisiae deletion strains, locus YKL068W, hits give low values 0.993 | S. cerevisiae deletion strains, locus YKL085W, strain MDH1 (second series), hits give low values 0.988 | S. cerevisiae deletion strains, locus YKL085W, strain MDH1, hits give low values 0.988 | S. cerevisiae deletion strains, locus YKL160W, strain elf1, hits give low values 0.955 | S. cerevisiae deletion strains, locus YKL190W, strain CNB1, hits give low values 0.999 | S. cerevisiae deletion strains, locus YKR001C, strain vps1, hits give low values 0.993 | S. cerevisiae deletion strains, locus YKR026C, strain gcn3, hits give low values 0.989 | S. cerevisiae deletion strains, locus YKR091W, strain srl3, hits give low values 0.988 | S. cerevisiae deletion strains, locus YLL001W, strain dnm1, hits give low values 0.984 | S. cerevisiae deletion strains, locus YLL026W, hits give low values 0.992 | S. cerevisiae deletion strains, locus YLL041C, strain sdh2, hits give low values 0.97 | S. cerevisiae deletion strains, locus YLR027C, strain aat2, hits give low values 0.985 | S. cerevisiae deletion strains, locus YLR039C, strain RIC1, hits give low values 0.993 | S. cerevisiae deletion strains, locus YLR058C, strain SHM2, hits give low values 0.971 | S. cerevisiae deletion strains, locus YLR102C, strain apc9, hits give low values 0.993 | S. cerevisiae deletion strains, locus YLR113W, strain HOG1, hits give low values 1 | S. cerevisiae deletion strains, locus YLR221C, strain rsa3, hits give low values 1.03 | S. cerevisiae deletion strains, locus YLR258W, strain gsy2, hits give low values 0.967 | S. cerevisiae deletion strains, locus YLR262C, strain YPT6 (second series), hits give low values 0.989 | S. cerevisiae deletion strains, locus YLR262C, strain YPT6, hits give low values 0.95 | S. cerevisiae deletion strains, locus YLR268W, strain sec22, hits give low values 1.05 | S. cerevisiae deletion strains, locus YLR320W, strain mms22, hits give low values 1.03 | S. cerevisiae deletion strains, locus YLR330W, strain CHS5, hits give low values 0.996 | S. cerevisiae deletion strains, locus YLR342W, strain FKS1 (second series), hits give low values 0.996 | S. cerevisiae deletion strains, locus YLR342W, strain FKS1, hits give low values 0.992 | S. cerevisiae deletion strains, locus YLR357W, strain rsc2, hits give low values 0.973 | S. cerevisiae deletion strains, locus YLR370C, strain arc18, hits give low values 0.973 | S. cerevisiae deletion strains, locus YLR371W, strain rom2, hits give low values 0.978 | S. cerevisiae deletion strains, locus YLR384C, strain iki3, hits give low values 0.994 | S. cerevisiae deletion strains, locus YLR418C, strain cdc73, hits give low values 0.995 | S. cerevisiae deletion strains, locus YML016C, strain PPZ1, hits give low values 0.997 | S. cerevisiae deletion strains, locus YML032C, strain rad52, hits give low values 0.995 | S. cerevisiae deletion strains, locus YML120C, strain ndi1, hits give low values 0.962 | S. cerevisiae deletion strains, locus YML124C, strain tub3, hits give low values 0.988 | S. cerevisiae deletion strains, locus YMR058W, strain fet3, hits give low values 0.994 | S. cerevisiae deletion strains, locus YMR078C, strain ctf18, hits give low values 0.979 | S. cerevisiae deletion strains, locus YMR125W, strain sto1, hits give low values 0.928 | S. cerevisiae deletion strains, locus YMR129W, hits give low values 0.986 | S. cerevisiae deletion strains, locus YMR205C, strain PFK2, hits give low values 0.95 | S. cerevisiae deletion strains, locus YMR223W, strain ubp8, hits give low values 0.961 | S. cerevisiae deletion strains, locus YMR231W, strain pep5, hits give low values 0.991 | S. cerevisiae deletion strains, locus YMR263W, strain SAP30, hits give low values 0.99 | S. cerevisiae deletion strains, locus YMR307W, strain GAS1, hits give low values 0.987 | S. cerevisiae deletion strains, locus YNL067W, strain RPL9B, hits give low values 1.02 | S. cerevisiae deletion strains, locus YNL071W, strain lat1, hits give low values 0.981 | S. cerevisiae deletion strains, locus YNL128W, strain TEP1, hits give low values 0.97 | S. cerevisiae deletion strains, locus YNL153C, strain GIM3, hits give low values 1 | S. cerevisiae deletion strains, locus YNL183C, strain NPR1, hits give low values 0.928 | S. cerevisiae deletion strains, locus YNL209W, strain ssb2, hits give low values 0.988 | S. cerevisiae deletion strains, locus YNL233W, strain BNI4, hits give low values 1 | S. cerevisiae deletion strains, locus YNL248C, strain rpa49, hits give low values 0.926 | S. cerevisiae deletion strains, locus YNL250W, strain rad50, hits give low values 0.981 | S. cerevisiae deletion strains, locus YNL271C, strain bni1, hits give low values 1 | S. cerevisiae deletion strains, locus YNL298W, strain CLA4, hits give low values 0.985 | S. cerevisiae deletion strains, locus YNL307C, strain MCK1, hits give low values 0.988 | S. cerevisiae deletion strains, locus YNL322C, strain KRE1 (second series), hits give low values 0.981 | S. cerevisiae deletion strains, locus YNL322C, strain KRE1, hits give low values 0.992 | S. cerevisiae deletion strains, locus YNR049C, strain mso1, hits give low values 0.97 | S. cerevisiae deletion strains, locus YNR052C, strain pop2, hits give low values 0.995 | S. cerevisiae deletion strains, locus YOL006C, strain TOP1, hits give low values 1.04 | S. cerevisiae deletion strains, locus YOL012C, strain htz1 1.3 | S. cerevisiae deletion strains, locus YOL147C, strain pex11, hits give low values 0.998 | S. cerevisiae deletion strains, locus YOR001W, strain rrp6, hits give low values 1.01 | S. cerevisiae deletion strains, locus YOR061W, strain CKA2, hits give low values 0.978 | S. cerevisiae deletion strains, locus YOR069W, strain VPS5, hits give low values 0.973 | S. cerevisiae deletion strains, locus YOR070C, strain gyp1, hits give low values 1.01 | S. cerevisiae deletion strains, locus YOR080W, strain dia2, hits give low values 1.01 | S. cerevisiae deletion strains, locus YOR083W, strain WHI5, hits give low values 0.954 | S. cerevisiae deletion strains, locus YOR106W, strain vam3, hits give low values 0.93 | S. cerevisiae deletion strains, locus YOR136W, strain idh2, hits give low values 0.985 | S. cerevisiae deletion strains, locus YOR144C, strain elg1, hits give low values 0.994 | S. cerevisiae deletion strains, locus YOR184W, strain ser1, hits give low values 0.969 | S. cerevisiae deletion strains, locus YOR231W, strain MKK1, hits give low values 0.985 | S. cerevisiae deletion strains, locus YOR265W, strain rbl2, hits give low values 0.976 | S. cerevisiae deletion strains, locus YOR270C, strain vph1, hits give low values 1.02 | S. cerevisiae deletion strains, locus YOR290C, strain snf2, hits give low values 0.911 | S. cerevisiae deletion strains, locus YOR316C, strain cot1, hits give low values 0.992 | S. cerevisiae deletion strains, locus YPL051W, strain arl3, hits give low values 1.01 | S. cerevisiae deletion strains, locus YPL055C, strain LGE1, hits give low values 0.956 | S. cerevisiae deletion strains, locus YPL078C, strain atp4, hits give low values 0.928 | S. cerevisiae deletion strains, locus YPL106C, strain sse1, hits give low values 0.943 | S. cerevisiae deletion strains, locus YPL240C, strain hsp82, hits give low values 0.992 | S. cerevisiae deletion strains, locus YPL241C, strain CIN2, hits give low values 0.996 | S. cerevisiae deletion strains, locus YPL256C, strain CLN2, hits give low values 0.991 | S. cerevisiae deletion strains, locus YPR119W, strain clb2, hits give low values 0.989 | S. cerevisiae deletion strains, locus YPR141C, strain kar3, hits give low values 0.981 | S. cerevisiae deletion strains, locus YPR163C, strain tif3, hits give low values 1 | S. cerevisiae deletion strains, locus YPR167C, strain met16, hits give low values 0.998 | S. cerevisiae deletion strains, strain wtn01, hits give low values 0.992 | S. cerevisiae strains, strain wild type, hits give low values 0.988

From PubChem BioAssay AID1159580 (chemical genetic matrix, 2015)
